# High-throughput results deposited in PubChem by several laboratories.
# Compounds with a hit are over-represented: about 2% of the library has one in this group of screens.
# APOBEC3A inh = inhibitors of human APOBEC3A DNA deaminase. P31941. actives 0.41% (n = 330,000). AID 493011. recombinant A3A, FAM/TAMRA ssDNA deamination fluorescence. inhibition, % at 20 µM;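 active = at least 40% inhibition at 20 µM here, with at most 30% in a related deaminase screen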;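 note: plate controls were A3A with DMSO for no effect and wells lacking A3A enzyme for full effect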
# NALP1 yeast inh = blocks the NALP1 inflammasome reconstituted in yeast. S. cerevisiae NALP1/ASC/caspase-1 growth, X-gal OD620, 72 h. inhibition, % at 10 µM. actives 0.61% (n = 280,000); in the data active = inhibition mostly above about 24%, no sharp cut-off; inactive = mostly below about 32%
# HGIII-sPLA2 inh = Blocks human group III sPLA2 activity; AID 743126; actives 0.56% (n = 370,000); inhibition, % at 12.2 µM; QFRET BODIPY PC-A2 liposome hydrolysis, fluorescence; Q9NZ20;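 active = inhibition above mean plus 3 SD of compounds lying within the high and low control bounds, cut at about 19% in these data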;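 note: 0% = median of test compound wells and 100% = no enzyme DMSO wells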
# Fh CTSL1 inh = blocks F. hepatica cathepsin L1 in PFM18AAP counter-screen; inhibition, % at 5.96 µM; recombinant F. hepatica cathepsin L1, Z-Leu-Arg-MCA fluorescence; AID 1906; actives 0.49% (n = 300,000);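 active = inhibition above the mean of all tested compounds plus 3 SD, set per screening campaign, cut at about 17% in these data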;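 note: 0% = plate median of test compound wells and 100% = 1 µM Z-Phe-Ala-diazomethylketone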
# APOBEC3G inh = inhibitors of human APOBEC3G DNA deaminase. Q9HC16. recombinant A3G, ssDNA deamination FAM/TAMRA fluorescence. inhibition, % at 20 µM. actives 0.28% (n = 330,000);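 active = inhibition of at least 40% at 20 µM, with no more than 30% in the related APOBEC3A deaminase screen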;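 note: plate controls were DMSO wells with A3G for no effect and wells lacking A3G enzyme for full effect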
# Target sequence (Q9HC16 whole entry, looked up): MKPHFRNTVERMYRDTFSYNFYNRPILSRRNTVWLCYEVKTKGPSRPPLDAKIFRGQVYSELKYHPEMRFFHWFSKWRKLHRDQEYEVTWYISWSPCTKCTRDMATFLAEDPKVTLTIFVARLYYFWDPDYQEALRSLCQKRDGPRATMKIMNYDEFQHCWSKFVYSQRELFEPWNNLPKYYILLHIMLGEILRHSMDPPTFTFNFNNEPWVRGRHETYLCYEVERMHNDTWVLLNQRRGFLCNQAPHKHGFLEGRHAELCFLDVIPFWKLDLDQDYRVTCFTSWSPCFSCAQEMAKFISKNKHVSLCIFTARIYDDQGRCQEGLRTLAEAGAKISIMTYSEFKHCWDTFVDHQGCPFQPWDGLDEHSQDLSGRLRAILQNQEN
# APOBEC3G confirm = APOBEC3G (human) deaminase inhibition, confirmed | AID 493152 | inhibition, % at 20 µM | recombinant A3G ssDNA deaminase, UDG/FAM-TAMRA fluorescence | actives 72% (n = 890) | shares compounds with APOBEC3G inh;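 active = inhibition reaching a set limit in any replicate at 20 µM, the limit being 80% of the first screen's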
# UDG ctr A3G = E. coli UDG inhibition in APOBEC3G counter-screen; AID 504715; inhibition, % at 20 µM; shares compounds with APOBEC3G inh; UDG counterscreen, FAM/TAMRA oligo fluorescence; 710 tested, under 10 active;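 active = compounds giving 40% or more inhibition at 20 µM in any one of the three replicates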;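 note: plate controls were DMSO wells with UDG and oligo for no effect and DMSO wells lacking both for full effect; inhibitors lower the FAM signal released by uracil excision and alkaline cleavage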
# Target sequence (P12295 whole entry, looked up): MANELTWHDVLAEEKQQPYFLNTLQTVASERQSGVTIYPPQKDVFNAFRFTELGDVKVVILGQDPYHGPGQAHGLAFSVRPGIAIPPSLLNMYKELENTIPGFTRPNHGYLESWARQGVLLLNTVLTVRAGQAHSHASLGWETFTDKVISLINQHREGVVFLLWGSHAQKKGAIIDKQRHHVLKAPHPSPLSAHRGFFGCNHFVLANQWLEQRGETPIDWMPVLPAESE
# Starred values were filed as active, the others as inactive; / = no result shown.
SMILES,APOBEC3A inh,NALP1 yeast inh,HGIII-sPLA2 inh,Fh CTSL1 inh,APOBEC3G inh,APOBEC3G confirm,UDG ctr A3G
COc1cc(/C=N/n2c(-c3n[nH]c4c3CCC4)n[nH]c2=S)cc(OC)c1O,-1,/,11,1,54*,68*,-2
Cc1onc(-c2ccccc2)c1C(=O)Nc1nnc(COc2ccc(Cl)cc2)s1,-1,18,/,-2,58*,38*,-3
Cc1ccc(-n2sc3ccccc3c2=O)cc1S(=O)(=O)N1CCCCC1,1,3,4,-2,75*,73*,/
C=CCNC(=O)N1CCN(Cc2nc3ccccc3c(=O)[nH]2)CC1,/,/,5,/,/,/,/
CCn1c(=O)n(CC(=O)N2CCN(C(C)=O)CC2)c(=O)c2ccccc21,/,/,1,/,/,/,/
Cn1c(-c2cc3c(C(F)(F)F)nn(C)c3s2)n[nH]c1=S,-2,19,13,3,53*,77*,1
S=c1[nH]nc(-c2ccccn2)n1/N=C/c1c(Cl)cccc1Cl,-1,19,-3,-4,71*,93*,0
CCn1c(N)c(C(=O)NC)sc1=S,2,5,7,3,59*,24,/
CC(=O)Nc1ccc2nc(SCC(=O)NCCOc3ccccc3)sc2c1,-2,9,-1,-4,3,/,/
CC1=CC(=O)c2ccccc2C1=O,-1,2,0,-2,-6,/,/
CCOC(=O)c1c(NC(=O)c2ccccc2N(C)S(=O)(=O)c2ccccc2)sc2c1CCCC2,1,22,1,1,2,/,/
Nc1cc(S(=O)(=O)Nc2ccc(Cl)cc2)ccc1N1CCOCC1,2,0,-11,-4,46*,17*,-4
COc1ccc(-n2nnc3c(SC(C(C)=O)C(=O)N(C)C)ncnc32)cc1 (centres undefined),-1,-9,5,-4,51*,5,-6
CC(C)Cn1c(-c2ccco2)n[nH]c1=S,1,-6,16,-6,46*,21,/
N#Cc1cccc(N=c2ssnc2Cl)c1,2,11,10,/,74*,88*,-3
Cc1onc(-c2ccccc2)c1C(=O)NC(=S)NNC(=O)c1ccc(O)cc1,-1,20,9,1,-7,/,/
Cc1ccc(-n2c(SCC(=O)Nc3ccc(OCc4ccccc4)cc3)nnc2-c2cnccn2)cc1,/,/,12,/,/,/,/
CC(Cc1c[nH]c2ccccc12)C(=O)O (centres undefined),4,0,-3,-1,40*,45*,/
COC(=O)[C@]12C[C@H](CC(=O)NCc3cccs3)C(=O)N(Cc3ccc4c(c3)OCO4)C1=C[C@H](C(C)C)O[C@@H]2C1CC1,/,/,-6,/,/,/,/
O=C(Nc1ccc(F)cc1)Nc1c(-c2ccc(F)cc2)nc2ncccn12,/,/,12,/,/,/,/
COc1ccccc1NS(=O)(=O)c1cc(NC(=O)c2cc[n+]([O-])cc2)ccc1N1CCCC1,2,4,-3,1,44*,34*,2
CCc1c(C)[nH]c2ccc(OC)cc2c1=S,-4,1,-1,/,44*,8,-2
O=C(NC1CCCCN(Cc2ccc(OC(F)(F)F)cc2)C1=O)c1cccc(F)c1 (centres undefined),/,/,0,/,/,/,/
Cc1nn(-c2ccccc2)c(C)c1/C=N/n1c(-c2ccncc2)n[nH]c1=S,-4,-13,11,-2,42*,77*,1
CCCCn1c(=O)c2ccccc2n2c(=S)[nH]nc12,-5,-14,16,1,40*,71*,1
SMILES,APOBEC3A inh,NALP1 yeast inh,HGIII-sPLA2 inh,Fh CTSL1 inh,APOBEC3G inh,APOBEC3G confirm,UDG ctr A3G
CCOC(=O)c1c(NC(C)=O)sc2c1CCC(C=O)=C2Sc1ccccc1,-4,16,-12,0,41*,2,3
COc1ccccc1C(=O)NCC(=O)OCC(=O)Nc1cccc(S(=O)(=O)N(C)C)c1,0,-9,-5,-14,-3,/,/
COc1ccc(CN[C@@H]2CC[C@@]34CCCN3C(=O)CCC[C@H]4C2)cc1,/,/,8,/,/,/,/
N#C/C(=C(/O)COc1ccc(Cl)cc1)c1nc2ccccc2s1,-3,-8,-1,3,57*,-2,1
O=C(NCCOc1cccc(Cl)c1Cl)c1cc(-n2cnnc2)ccc1Cl,-1,3,/,11,-6,/,/
O=C(Nc1cc(S(=O)(=O)N2CCOCC2)ccc1N1CCCCC1)c1cc(-c2ccccn2)nc2ccccc12,4,-13,3,4,53*,58*,-2
Cc1cccc(OCCNc2cc(N3CCN(C)CC3)ccc2[N+](=O)[O-])c1,-2,-1,-7,-6,-4,/,/
COc1ccc(Cl)cc1NC(=O)NC1CCCCC1,19,-6,-2,0,46*,27*,5
COc1ccc(NS(=O)(=O)c2cc(N)ccc2N2CCOCC2)cc1,-1,0,6,-1,-9,/,/
CCCC1CCC2(CCC(=O)N2CCSc2ccccc2)CC1 (centres undefined),/,/,3,/,/,/,/
COc1cc(OC)cc(C(=O)NCC2CCN(C(=O)C(=O)c3cc4ccccc4o3)CC2)c1,/,/,-2,/,/,/,/
CCN(CC)CCCNC(=S)Nc1ccc(Br)cc1,-7,-3,-1,-3,-10,/,/
CCCCOC(=O)n1c(SCC(=O)N(CC)CC)nc2ccccc21,-2,1,-5,6,-8,/,/
O=C(OCC#CCSc1nnc(-c2cccc3ccccc23)o1)C1CCCC1,/,/,-8,/,/,/,/
C[C@H]1[C@H](N)CC[C@@]23CCCN2C(=O)CCC[C@@H]13,/,/,2,/,/,/,/
COCCN1C(=O)N[C@@H](c2ccccc2)[C@@H](C(=O)OC)[C@H]1C,-2,/,-5,-2,-8,/,/
CCCCn1c(-c2ccco2)n[nH]c1=S,-2,13,19,1,63*,66*,4
CCOC(=O)c1csc(NC(=O)C2CCCN(S(=O)(=O)c3cc(OC)ccc3OC)C2)n1 (centres undefined),/,/,-15,/,/,/,/
O=C(OCc1cn(Cc2cc(F)ccc2F)nn1)N1CCOCC1,/,/,-1,/,/,/,/
Cc1ccccc1NC(=O)Cn1nnc2ccccc21,-3,2,13,-3,50*,-8,-6
COCCN(C(=O)COC(=O)Cc1ccc(Cl)cc1Cl)c1c(N)n(Cc2ccccc2)c(=O)[nH]c1=O,7,/,-6,0,43*,-2,/
FC(F)Oc1ccc(/C=N/n2c(Cc3ccc(Br)cc3)n[nH]c2=S)cc1,4,-19,-4,5,48*,42*,-2
C#CCCN([C@@H](CC(C)C)C(=O)OC)S(=O)(=O)c1ccccc1Br,/,/,3,/,/,/,/
CN1C2CCCC1CC(NC(=O)c1nn(C)c3ccccc13)C2 (centres undefined),/,/,11,/,/,/,/
COc1ccc(-c2c(Cc3ccccc3)nc(NC(=O)c3ccccc3F)n2C)cc1,/,/,19,/,/,/,/
